GRK2 aptamer HTS = inhibitors of human GRK2 displacing RNA aptamer. inhibition of aptamer binding, % at 10 µM. P25098. bead flow cytometry, FAM-aptamer displacement from GRK2. hit rate 0.59% among 330,000. AID 488847;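 active = inhibition of aptamer binding above 40%, roughly 3 SD of noise, on plates passing a quality check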;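 note: median bead fluorescence of bound FAM aptamer so fluorescent compounds give negative values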
Pemphigus Ab inh = blocks pemphigus antibody binding to human desmoglein-3; P32926; DSG3-coupled beads, scFv-anti-DSG3-GFP binding, flow cytometry; stronger effect = lower value; binding (percent of control), % at 10 µM; hit rate 0.48% among 310,000; AID 588358;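 active = binding more than 3 SD below its plate's average and above zero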
LANA-H2B inh = blocks KSHV LANA binding to histone H2A/H2B. hit rate 0.6% among 320,000. Q9QR71. cell-free LANA-H2A/H2B peptide, fluorescence polarization. AID 2629. inhibition, % (concentration not given with the values); in the data active = inhibition mostly above about 10%, no sharp cut-off; inactive = mostly below about 6.7%
Target sequence (Q9QR71 whole entry, looked up): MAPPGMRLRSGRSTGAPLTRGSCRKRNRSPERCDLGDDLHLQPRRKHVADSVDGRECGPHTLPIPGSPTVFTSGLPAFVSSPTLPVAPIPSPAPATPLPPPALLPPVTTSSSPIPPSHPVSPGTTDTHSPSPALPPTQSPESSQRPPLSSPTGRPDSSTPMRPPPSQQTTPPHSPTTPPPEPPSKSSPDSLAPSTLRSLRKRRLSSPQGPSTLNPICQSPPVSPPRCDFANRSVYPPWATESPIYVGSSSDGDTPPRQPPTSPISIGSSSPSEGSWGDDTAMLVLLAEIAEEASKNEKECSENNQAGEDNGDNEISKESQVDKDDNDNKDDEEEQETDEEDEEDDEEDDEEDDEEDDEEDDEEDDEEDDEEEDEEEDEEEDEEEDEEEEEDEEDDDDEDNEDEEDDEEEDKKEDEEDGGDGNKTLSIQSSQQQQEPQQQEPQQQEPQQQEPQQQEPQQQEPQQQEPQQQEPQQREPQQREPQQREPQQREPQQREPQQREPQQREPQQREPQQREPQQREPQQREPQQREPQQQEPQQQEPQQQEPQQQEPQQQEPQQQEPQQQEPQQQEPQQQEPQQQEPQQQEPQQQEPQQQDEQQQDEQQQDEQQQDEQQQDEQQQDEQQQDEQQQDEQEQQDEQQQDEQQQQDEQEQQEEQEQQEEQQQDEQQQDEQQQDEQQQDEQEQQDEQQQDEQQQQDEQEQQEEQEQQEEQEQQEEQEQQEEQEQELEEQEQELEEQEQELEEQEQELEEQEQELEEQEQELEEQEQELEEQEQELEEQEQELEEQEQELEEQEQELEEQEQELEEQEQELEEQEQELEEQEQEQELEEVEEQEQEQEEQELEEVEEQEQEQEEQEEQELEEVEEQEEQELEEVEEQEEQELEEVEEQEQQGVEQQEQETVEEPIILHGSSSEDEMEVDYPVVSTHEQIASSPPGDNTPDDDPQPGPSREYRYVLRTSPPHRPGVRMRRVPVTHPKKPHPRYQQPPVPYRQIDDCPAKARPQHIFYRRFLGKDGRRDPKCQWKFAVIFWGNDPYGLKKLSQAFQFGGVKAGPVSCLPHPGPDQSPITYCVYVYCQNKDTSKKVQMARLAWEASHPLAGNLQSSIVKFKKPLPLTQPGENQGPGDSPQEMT
VLA-4 inh = inhibition in a human VLA-4 binding assay; inhibition, % (about 7 µM as worked out from the volumes in the protocol); hit rate 0.2% among 330,000; VLA-4 expressing cells, ligand binding flow cytometry
PKD1 kinase inh = PKD1 (human) kinase inhibition. PKD1 kinase fluorescence polarization assay. inhibition, % (test concentration not listed). hit rate 0.056% among 200,000. AID 797
HDAC3 inhib = blocks human histone deacetylase 3. O15379. recombinant HDAC3, fluorogenic peptide/trypsin coupled, fluorescence. inhibition, % at 8.3 µM. hit rate 0.15% among 320,000. AID 2718; in the data active = inhibition above about 26%, passing the limit was not always enough
GRK2 inh confirm = confirmation of human GRK2 inhibitors displacing RNA aptamer. shares compounds with GRK2 aptamer HTS. AID 504451. hit rate 4% among 2,000. bead-bound GRK2, FAM-aptamer displacement, flow cytometry. aptamer displacement, % at 10 µM;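 active = aptamer displacement above 40%, near three times the noise of non-fluorescent compounds, on plates passing quality checks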;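 note: negative values mostly reflect intrinsic compound fluorescence rather than true enhancement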
FAM quench CP1 = counter-screen for GRK2 aptamer inhibitors: fluorescent aptamer quenchers. shares compounds with GRK2 aptamer HTS. Carboxyfluorescein RNA aptamer on beads, flow cytometry quenching; stronger effect = lower value. fluorescence response (% of DMSO), % at 10 µM. 2,000 tested, under 10 active. AID 504580;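 active = compounds that quench the bead-bound fluorescent RNA probe, cutting fluorescence to under half of the solvent control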;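 note: counterscreen run without GRK2 so only probe quenching by compound is measured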
Numbers stand for hits. The list is not random: actives were taken first. Their share in the collection is about 1.8%. Cut-off read from the data, not from the text of the source, unless noted: active = inhibition above about 50%; inactive = the rest.

`CC(=O)NS(=O)(=O)c1ccc(NC(=O)CC23CC4CC(CC(Br)(C4)C2)C3)cc1` gave GRK2 aptamer HTS inactive, LANA-H2B inh inactive, VLA-4 inh inactive and HDAC3 inhib inactive.
`C=CCNC(=O)c1ccc(C(=O)c2ccccc2)cc1` gave GRK2 aptamer HTS 67, Pemphigus Ab inh inactive, LANA-H2B inh inactive, VLA-4 inh inactive, PKD1 kinase inh inactive, HDAC3 inhib inactive, GRK2 inh confirm inactive and FAM quench CP1 inactive.
Screening CCOc1ccc(NC(=O)C2CC(=O)OC2c2ccccc2)cc1 (stereo unspecified) returned GRK2 aptamer HTS 82, Pemphigus Ab inh inactive, LANA-H2B inh inactive, VLA-4 inh inactive, PKD1 kinase inh inactive, HDAC3 inhib inconclusive, GRK2 inh confirm inactive and FAM quench CP1 inactive.
`COc1ccc(CN(C)C(C)C(=O)Nc2ccc(S(=O)(=O)N3CCCCC3)cc2)cc1F` (stereo unspecified) gave GRK2 aptamer HTS 72.0, Pemphigus Ab inh inactive, LANA-H2B inh inactive, VLA-4 inh inactive, HDAC3 inhib inactive, GRK2 inh confirm inactive and FAM quench CP1 inactive.
Cc1ccc(-c2noc(C3CCCN(C(=O)c4cccc(F)c4)C3)n2)cc1 (stereo unspecified) was read as GRK2 aptamer HTS 100.0, Pemphigus Ab inh inactive, LANA-H2B inh 16.2, VLA-4 inh inactive, HDAC3 inhib inactive, GRK2 inh confirm inactive and FAM quench CP1 inactive.
For O=C(O)c1ccccc1-c1nnc2c(Cl)cc(C(F)(F)F)cn12 the results were GRK2 aptamer HTS inactive, Pemphigus Ab inh inactive, LANA-H2B inh inactive, VLA-4 inh inactive, HDAC3 inhib inactive, GRK2 inh confirm inactive and FAM quench CP1 inactive.
CN(C)c1ccc(C2(c3ccc(N(C)C)cc3)OC(=O)c3cc(N)ccc32)cc1 was read as GRK2 aptamer HTS inactive, Pemphigus Ab inh inactive, LANA-H2B inh inactive, VLA-4 inh inactive and HDAC3 inhib inactive.
For COc1ccc([N+](=O)[O-])cc1NC(=O)c1cccs1 the results were GRK2 aptamer HTS inactive, Pemphigus Ab inh inactive, LANA-H2B inh inactive, VLA-4 inh inactive, PKD1 kinase inh inactive and HDAC3 inhib inactive.
`CCCN1C(C)C(C(=O)OCC)=CN(Cc2cccc(I)c2)S1(=O)=O` (stereo unspecified) gave GRK2 aptamer HTS inactive and Pemphigus Ab inh inactive.
Cc1ccc(Cl)cc1C1=CC(=O)C[C@H](c2ccc(F)cc2)C1 was read as GRK2 aptamer HTS 64, Pemphigus Ab inh inactive, LANA-H2B inh inactive, VLA-4 inh inactive, HDAC3 inhib inactive, GRK2 inh confirm inactive and FAM quench CP1 inactive.
O=C(NCc1ccccc1Cl)c1cccc(NC(=O)c2ccccc2)c1 was read as GRK2 aptamer HTS inactive, Pemphigus Ab inh inactive, LANA-H2B inh inactive, VLA-4 inh inactive, PKD1 kinase inh inactive, HDAC3 inhib inactive, GRK2 inh confirm inactive and FAM quench CP1 inactive.
CCCC(=O)Nc1ccc(NC(=O)c2ccco2)cn1 was read as GRK2 aptamer HTS inactive, LANA-H2B inh inactive, VLA-4 inh inactive, PKD1 kinase inh inactive and HDAC3 inhib inactive.
Screening Cc1cccc(Oc2c(C=O)c3ccccc3n2C)c1 returned GRK2 aptamer HTS inactive, Pemphigus Ab inh inactive, LANA-H2B inh inactive, VLA-4 inh inactive, PKD1 kinase inh inactive and HDAC3 inhib inactive.
Screening Cc1cc(C)cc(NC(=O)CCCCCN2C(=O)[C@@H]3Cc4ccccc4CN3C2=O)c1 returned GRK2 aptamer HTS inactive, Pemphigus Ab inh inactive, LANA-H2B inh inactive, VLA-4 inh inactive and HDAC3 inhib inactive.
`Cn1cccc1CC(=O)NNC(=S)NC(=O)c1ccc(F)cc1` gave GRK2 aptamer HTS inactive, Pemphigus Ab inh inactive, LANA-H2B inh inactive, VLA-4 inh inactive and HDAC3 inhib inactive.
`COc1ccc(OC2CCN(C(=O)Nc3ccc(C)cc3)CC2)cc1` gave GRK2 aptamer HTS inactive, Pemphigus Ab inh inactive, LANA-H2B inh inactive, VLA-4 inh inactive and HDAC3 inhib inactive.
Screening Cc1ccc(CNC(=O)CSc2nc3n[nH]c(C)c3c(=N)n2-c2cccc(C)c2)cc1 returned GRK2 aptamer HTS 99, Pemphigus Ab inh inactive, LANA-H2B inh inactive, VLA-4 inh inactive, PKD1 kinase inh inactive, HDAC3 inhib inconclusive, GRK2 inh confirm inactive and FAM quench CP1 inactive.
Screening COc1ccc(CNC(=O)c2cccc(NC(=O)c3ccccc3)c2)cc1 returned GRK2 aptamer HTS inactive, Pemphigus Ab inh inactive, LANA-H2B inh inactive, VLA-4 inh inactive, PKD1 kinase inh inactive, HDAC3 inhib inactive, GRK2 inh confirm inactive and FAM quench CP1 inactive.
`Nc1nc(NCCO)nc(NCc2ccccc2)c1[N+](=O)[O-]` gave GRK2 aptamer HTS 97, Pemphigus Ab inh inactive, LANA-H2B inh inactive, VLA-4 inh inactive, HDAC3 inhib inactive, GRK2 inh confirm inactive and FAM quench CP1 inactive.
For CCOc1ccc(-n2nc(C(=O)NC3CCCCC3)c3ccccc3c2=O)cc1 the results were GRK2 aptamer HTS 81, LANA-H2B inh inactive, VLA-4 inh inactive, HDAC3 inhib inactive, GRK2 inh confirm inactive and FAM quench CP1 inactive.
c1ccc2sc(N3CCOCC3)nc2c1 was read as GRK2 aptamer HTS inactive, Pemphigus Ab inh inactive, LANA-H2B inh inactive, VLA-4 inh inactive, PKD1 kinase inh inactive and HDAC3 inhib inactive.
Screening O=C(OCC(=O)N1CCN(C(=O)c2ccco2)CC1)c1ccccc1 returned GRK2 aptamer HTS 78, Pemphigus Ab inh inactive, VLA-4 inh inactive, PKD1 kinase inh inactive, GRK2 inh confirm inactive and FAM quench CP1 inactive.
For CCOc1cc2[nH]c(=S)n(C3CC3)c(=O)c2cc1OCC the results were GRK2 aptamer HTS 41, Pemphigus Ab inh inactive, LANA-H2B inh inactive, VLA-4 inh inactive, PKD1 kinase inh inactive, HDAC3 inhib inactive, GRK2 inh confirm inactive and FAM quench CP1 inactive.
CCOCCCN(C(=O)c1snc(C(N)=O)c1N)C(C(=O)NC1CCCC1)c1ccc(F)cc1 (stereo unspecified) was read as GRK2 aptamer HTS inactive, LANA-H2B inh inactive, VLA-4 inh inactive and HDAC3 inhib inactive.
Screening CC(Oc1ccccc1)C(=O)N=C1SC2CS(=O)(=O)CC2N1c1cccc(F)c1 (stereo unspecified) returned GRK2 aptamer HTS inactive, Pemphigus Ab inh inactive, LANA-H2B inh inactive, VLA-4 inh inactive and HDAC3 inhib inactive.
For Cc1ccccc1C(=O)Nc1cccc(NC(=S)NC(=O)c2cccs2)c1 the results were GRK2 aptamer HTS inactive, Pemphigus Ab inh inactive, LANA-H2B inh inactive, VLA-4 inh inactive, PKD1 kinase inh inactive and HDAC3 inhib inactive.
